The text below walks through data of PubChem BioAssay (NCI).

Molecules are shown by their SMILES. About 83,000 compounds went through this panel and 20% of them were active in at least one assay; those are over-represented in the sample as a whole.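 For each line, cells grew in 96-well plates with the test compound present at a single concentration for 48 hours.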 A number with no mark means an inactive call. Activity calls are given as the source filed them. Rule for the calls: active = growth percent below 10; inactive = the rest.

Some test systems named below: SK-MEL-2 melanoma; EKVX NSCLC; SN12C renal; UO-31 renal; TK-10 renal; ACHN renal; CAKI-1 renal; A498 renal; CCRF-CEM leukemia; MOLT-4 leukemia.
Common to all, as to experiment: NCI-60 one-dose screen, 48 h (100 = growth as untreated, 0 = no growth, -100 = all killed)
What all share (conditions): 10 µM

With `Nc1c(C(=O)Nc2ccccc2F)sc2nc3c(cc12)C(=O)CCC3`, the growth with SK-MEL-2 melanoma is 42.6%; in the assay on EKVX NSCLC, 56.3%; in the assay on SN12C renal it was 49.8%; in the assay with UO-31 renal, 76%; in the assay with TK-10 renal, 59.7%; in the assay with ACHN renal, 65.4%. The growth in the assay with CAKI-1 renal was 4.36% (active); in the assay with A498 renal, -1.01% (active); with CCRF-CEM leukemia it was 26.8%; with MOLT-4 leukemia, 73.6%.
As for `COc1cc(Cn2c(-c3ccccc3)c(Cl)c3c2-c2oncc2CC3)cc(OC)c1`, the growth with SK-MEL-2 melanoma was 75.3%; with EKVX NSCLC, 90.6%; with SN12C renal it was 92%; with UO-31 renal, -7.99% (active); in the assay with TK-10 renal, 104%; with ACHN renal, 69.2%. Besides, the growth was 47.3% in the assay with CAKI-1 renal, 26.5% in the assay on A498 renal, 9.93% (active) in the assay on CCRF-CEM leukemia and 5.45% (active) in the assay on MOLT-4 leukemia.
`CCOC(=O)c1c(Cl)c2c(n1Cc1cccc(OC)c1)-c1oncc1CC2`: the growth in the assay on SK-MEL-2 melanoma is 27.8%; in the assay with EKVX NSCLC it was 56.4%; in the assay with SN12C renal, 42.7%; in the assay with UO-31 renal, -1.88% (active); in the assay on TK-10 renal, 54.7%; in the assay with ACHN renal, 44.8%. Moreover, the growth with CAKI-1 renal is 7.94% (active); in the assay with CCRF-CEM leukemia, 15.8%; with MOLT-4 leukemia, 25.9%.
For the compound `CC(=O)Nc1ccc2c(c1)C(N1CC3CCC(CC3)C1)c1ccccc1-2` (configuration not stated), the growth was 96.7% with SK-MEL-2 melanoma; 88.5% with EKVX NSCLC; 86.8% with SN12C renal; 66.7% with UO-31 renal; 113% with TK-10 renal; 93% in the assay with ACHN renal. Also, the growth with CAKI-1 renal was 70.9%; with A498 renal it was 78.5%; in the assay on CCRF-CEM leukemia, 74.5%; in the assay with MOLT-4 leukemia, 63.5%.
Turning to `O=C(NNC(=O)c1ccncc1)Nc1ccc([N+](=O)[O-])cc1`, the growth in the assay with SK-MEL-2 melanoma is 95.8%; in the assay on EKVX NSCLC it was 91.6%; in the assay on SN12C renal it was 114%; with UO-31 renal, 89.6%; in the assay on TK-10 renal it was 106%; in the assay on ACHN renal it was 101%. Moreover, the growth in the assay with CAKI-1 renal was 96.5%; with A498 renal it was 115%; in the assay on CCRF-CEM leukemia, 107%; with MOLT-4 leukemia, 81.2%.
For the compound `CCCCCCCCCCCCCC[n+]1ccc(C)cc1`, the growth in the assay on SK-MEL-2 melanoma is 13.2%; with EKVX NSCLC, -36.2% (active); with SN12C renal, -2.55% (active); with UO-31 renal, 23.7%; with TK-10 renal, -41.2% (active); in the assay on ACHN renal, 21.5%. Further, the growth with CAKI-1 renal was 31.7%; with A498 renal it was 39.2%; in the assay with CCRF-CEM leukemia, -35.4% (active); in the assay on MOLT-4 leukemia, -36.6% (active).
On to `CCOC(=O)C(=O)Cc1cccnn1`, for which the growth in the assay on SK-MEL-2 melanoma is 103%; in the assay on EKVX NSCLC, 111%; in the assay with SN12C renal, 99.9%; in the assay with UO-31 renal, 82.9%; in the assay on TK-10 renal, 101%; with ACHN renal, 103%. Also, the growth with CAKI-1 renal is 103%; in the assay on A498 renal, 113%; in the assay with CCRF-CEM leukemia, 91.7%; in the assay with MOLT-4 leukemia, 93.4%.
As to `C#CCNCCCN1C(=O)c2ccc3c4c(ccc(c24)C1=O)C(=O)N(CCCNCC#C)C3=O`, the growth in the assay on SK-MEL-2 melanoma is -21.5% (active); in the assay with EKVX NSCLC, -79.3% (active); in the assay with SN12C renal it was -97.7% (active); in the assay with UO-31 renal, -62.1% (active); in the assay on TK-10 renal it was -11.3% (active); in the assay on ACHN renal it was -33.1% (active). For the same compound, the growth was -77.9% (active) in the assay on CAKI-1 renal, -96.2% (active) in the assay with A498 renal, -0.672% (active) in the assay with CCRF-CEM leukemia and -13.1% (active) in the assay on MOLT-4 leukemia.
In the case of `CCCCNC(=O)Oc1ccc(/C(=C(\C)c2ccc(OC)cc2)c2ccc(OCCN3CCCCC3)cc2)cc1`, the growth with SK-MEL-2 melanoma was 67.8%; in the assay on EKVX NSCLC, 68.3%; in the assay on SN12C renal, 69.1%; with UO-31 renal it was 11.2%; with TK-10 renal it was 102%; with ACHN renal, 78.6%. In addition, the growth is 60.3% with CAKI-1 renal, 71% in the assay with A498 renal, 58.5% in the assay on CCRF-CEM leukemia and 20.1% in the assay on MOLT-4 leukemia.
Consider `Cc1ccc2nc3[nH]c(=O)[nH]c(=O)c3c(N)c2c1`, for which the growth in the assay on SK-MEL-2 melanoma was 98%; with EKVX NSCLC, 59.9%; in the assay with SN12C renal, 72.6%; with UO-31 renal it was 54.9%; in the assay on TK-10 renal, 78.2%; in the assay on ACHN renal, 60.2%. Besides, the growth in the assay with CAKI-1 renal is 58%; in the assay on A498 renal, 115%; in the assay on CCRF-CEM leukemia it was 77.7%; in the assay on MOLT-4 leukemia it was 86.6%.
In the case of `O=[N+]([O-])c1ccc(S(=O)(=O)OCCCCOS(=O)(=O)c2ccc([N+](=O)[O-])cc2)cc1`, the growth was 115% in the assay on SK-MEL-2 melanoma; 95.8% in the assay with EKVX NSCLC; 97% with SN12C renal; 90.1% in the assay with UO-31 renal; 113% in the assay with TK-10 renal; 110% in the assay on ACHN renal. The values for the growth in the assay on CAKI-1 renal, in the assay with A498 renal and in the assay on MOLT-4 leukemia were 97.9%, 104% and 94.7%, respectively.
`Cc1cc(C#Cc2ccccc2)ccc1-n1c(/C=C/c2cc(O)ccc2O)nc2ccccc2c1=O`: the growth with SK-MEL-2 melanoma is -12.9% (active); in the assay with EKVX NSCLC it was -7.48% (active); in the assay on SN12C renal, -5.43% (active); in the assay on UO-31 renal it was -27.9% (active); with TK-10 renal, 29.7%; in the assay with ACHN renal, 8.83% (active). For the same compound, the growth is -5.93% (active) in the assay on CAKI-1 renal, 41% in the assay with A498 renal, 7.82% (active) in the assay with CCRF-CEM leukemia and 3.81% (active) in the assay with MOLT-4 leukemia.
As for `C/C(=N\NC(N)=S)C(C)(C)O`, the growth was 98.5% in the assay with SK-MEL-2 melanoma; 67.1% in the assay with EKVX NSCLC; 87.1% with SN12C renal; 68.9% with UO-31 renal; 126% with TK-10 renal; 90.2% in the assay with ACHN renal. Also, the growth is 89.6% in the assay with CAKI-1 renal, 91.7% with A498 renal and 44.9% with MOLT-4 leukemia.
Turning to `CCN1CCOC1C(C)C` (configuration not stated), the growth in the assay with SK-MEL-2 melanoma was 95.3%; in the assay with EKVX NSCLC it was 107%; in the assay on SN12C renal it was 99.8%; with UO-31 renal it was 79.5%; in the assay with TK-10 renal, 130%; in the assay on ACHN renal, 102%. Further, the growth with CAKI-1 renal was 98.2%; in the assay with A498 renal, 98.8%; with CCRF-CEM leukemia, 103%; with MOLT-4 leukemia it was 94.3%.
